# High-throughput results as filed in PubChem BioAssay.
# Many of the other results were omitted from the sample, so hits are more common in it than they were.
# IL1B secr inh: blocks inflammasome-driven IL-1 beta release; THP-1 LPS/ATP IL-1B secretion, AlphaLISA, 16 h; active compounds read low; activity change, % at 57.5 µM; 4.7% of 360,000 active; in the data active means activity change below about -50%; inconclusive means mostly about -30% to -49%
#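 THP-1 cells pretreated 1 hr with compounds (up to 57.5 uM final), then stimulated with LPS (250 ng/mL final) plus ATP (1.25 mM final); secreted IL-1B measured by AlphaLISA after 16 hr, decreased signal indicating inhibition.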
# HT1080 IDH1KD tx: HT-1080 IDH1 knockdown cell toxicity (counter line); HT-1080 IDH1 knockdown viability, ATP luminescence, 48 h; Potency, µM (highest dose often 46.1 µM), for inactives: at the top dose activity, negative = toxicity, usual class: cytotoxic; 2% of 360,000 active; AID 686971;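 further: potency means the concentration at half of the fitted maximal effect; 0% = DMSO wells and -100% = cell-free medium wells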
#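 Luminescent ATP read-out (CellTiter-Glo, 10 min at room temperature) after 48 h compound exposure at 37 °C gave viability of IDH1-knockdown HT-1080 cells. Activity was normalised to DMSO and cell-free wells, then fitted as concentration-response curves.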
# HT1080-NT tox: kills 2HG-producing HT-1080-NT fibrosarcoma cells; HT-1080-NT fibrosarcoma viability, CellTiter-Glo ATP luminescence, 48 h; Potency, µM (doses to about 46.1 µM), without a hit: top-dose activity, negative = less viability, hits mostly cytotoxic; 1.6% of 360,000 active;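 further: NT is the 2HG producing partner of a matched IDH1 knockdown line; potency means the concentration at half of the fitted maximal effect; 0% = DMSO-treated cells and -100% = media-only wells without cells; nearly all actives have a fitted effect of over 55% in size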
#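 Viability by CellTiter-Glo luminescence after 48 h compound exposure at 37C of HT-1080-NT cells (750/well, RPMI, 5% FBS). % activity scaled between DMSO wells and medium-only wells, then curve-fitted and categorized by curve class.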
# TDP1 cell CPT: growth inhibition of DT40 Tdp1-/-;hTDP1 cells with camptothecin (screen for TDP1 inhibitors); Potency, µM (titrated, usually from 46.2 µM), without a hit: at the highest dose activity change, negative = growth inhibition, hits mostly inhibitors; AID 686979; 12% of 420,000 active; chicken DT40 Tdp1-/-;hTDP1 cells + 20 nM CPT, ATP luminescence, 48 h; further: potency means the concentration at half of the fitted maximal effect; nearly all actives have a fitted effect of over 55% in size
#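 Cell growth measured by CellTiter-Glo luminescence after a minimum 48 h, 37 C compound exposure with 20 nM CPT in Tdp1-knockout DT40 cells stably expressing hTDP1, seeded 400/well; qHTS titration format.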
# ALOX12 inh: ALOX12 (human) lipoxygenase inhibition; P18054; purified 12hLO, xylenol orange hydroperoxide absorbance; Potency, µM (doses to about 108 µM), for inactives: at the highest dose activity change, negative = inhibition, most hits filed as inhibitors; 1.1% of 580,000 active; AID 1671190; further: potency means the concentration at half of the fitted maximal effect
# Target sequence (P18054 whole entry, looked up): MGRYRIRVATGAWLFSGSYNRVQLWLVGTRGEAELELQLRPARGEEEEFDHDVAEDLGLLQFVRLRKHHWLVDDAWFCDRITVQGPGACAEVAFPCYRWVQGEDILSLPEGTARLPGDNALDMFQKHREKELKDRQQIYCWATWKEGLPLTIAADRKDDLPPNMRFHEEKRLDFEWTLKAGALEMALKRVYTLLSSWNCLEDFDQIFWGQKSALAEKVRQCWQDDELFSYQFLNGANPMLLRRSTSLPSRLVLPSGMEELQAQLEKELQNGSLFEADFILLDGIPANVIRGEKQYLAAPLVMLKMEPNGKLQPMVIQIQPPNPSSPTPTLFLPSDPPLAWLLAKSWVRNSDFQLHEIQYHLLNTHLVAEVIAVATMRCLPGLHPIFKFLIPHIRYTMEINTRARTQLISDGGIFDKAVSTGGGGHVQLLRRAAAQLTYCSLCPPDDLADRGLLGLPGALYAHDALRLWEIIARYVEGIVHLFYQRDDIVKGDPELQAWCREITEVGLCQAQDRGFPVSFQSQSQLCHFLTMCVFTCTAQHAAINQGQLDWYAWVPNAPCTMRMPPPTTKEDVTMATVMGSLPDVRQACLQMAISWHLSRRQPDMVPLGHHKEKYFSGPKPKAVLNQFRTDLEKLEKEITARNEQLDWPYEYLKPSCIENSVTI
#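 Purified human 12hLO at 150 nM in 25 mM Hepes, 0.01% Triton X-100, pH 7.0, preincubated 15 min at room temperature with compound. Reaction started with 40 uM arachidonic acid, 30 min at room temperature. Hydroperoxide measured by Fe-xylenol orange, 573/405 nm absorbance ratio.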
# TDP1 cell noCPT: qHTS for Inhibitors of human tyrosyl-DNA phosphodiesterase 1 (TDP1): qHTS in cells in absence of CPT; AID 686978, 2013; Potency, µM (doses to about 46.2 µM), inactives show at the top dose activity change, negative = growth inhibition, usual class: inhibitors; DT40 Tdp1-/- hTDP1 cells, no CPT, ATP luminescence, 48 h; 15% of 420,000 active; further: potency means the concentration at half of the fitted maximal effect; nearly all actives have a fitted effect of over 55% in size
#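 Readout: luminescence from CellTiter-Glo after 30 min in the dark at RT. Cells: DT40 Tdp1-/- with stable hTDP1, 400/well. Exposure: compounds alone, ≥48 hr, 37 °C.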
# An asterisk follows results filed as active; ? = inconclusive; nt = no result shown; [ ] = another dose, or the depositor's remark. Unless noted, the call rests on the fitted dose curve; in most records, active means well fitted curve in the direction sought with a large enough effect; inconclusive means small, poorly fitted or top-dose-only effect, or another doubt; inactive means no such curve, though single readings can be large; an effect the other way counts as inactive or inconclusive. Unless noted, on the % scale 0 is the no-effect control and ±100 the full control effect.
SMILES,IL1B secr inh,HT1080 IDH1KD tx,HT1080-NT tox,TDP1 cell CPT,ALOX12 inh,TDP1 cell noCPT
CC(=O)N(/N=C/c1cccc(C)c1)c1nc(-c2ccc(Br)cc2)cs1,61,-2%,7%,21µM*,-5%,?
COC(=O)[C@@H]1Cc2c([nH]c3ccccc23)[C@@H]2C[C@@H](NC(C)C)C[C@@H](c3ccc(F)cc3)N12,nt,nt,nt,nt,21%,nt
CC1CCN(C(=O)Cn2nnc(-c3ccc(C(C)C)cc3)n2)CC1,24,-1%,4%,16µM*,4%,?
Cc1ccc(C(c2nnnn2C2CCCCC2)N2CCN3CCCC3C2)cc1 (stereo not given),-15,-6%,10%,?,1%,-25%
COc1cccc(Nc2sc(C(=O)c3ccc(F)cc3)c(N)c2C(=O)NCc2ccc(C)cc2)c1,nt,nt,nt,4.1µM*,?,5.2µM*
CNC(=S)N1N=C(c2cccs2)CC1c1ccc(F)cc1 (stereo not given),-51*,-29%,-17%,-19%,-17%,-17%
O=C(NCCCc1ccccc1)c1cccc([N+](=O)[O-])c1,-3,6%,2%,-25%,-7%,-26%
OC(c1ccc(Cl)c(Cl)c1)c1ncc(-c2ccc(C(F)(F)F)cc2)[nH]1 (stereo not given),?,?,?,?,-33%,16µM*
O=C(Nc1ccc(N2CCCCC2)c(Cl)c1)c1ccc2c(c1)OCCO2,6,?,?,?,-6%,21µM*
O=C(c1ccco1)N1N=C(c2cccs2)CC1c1ccc(F)cc1 (stereo not given),25,2%,2%,-25%,?,-2%
COc1ccc(OC)c(CN(C(=O)c2cc(OC)ccc2Br)C2CC2)c1,nt,nt,nt,nt,20%,nt
Cc1nn(Cc2ccccc2)c2c1C(c1cccc(Cl)c1)C(C#N)=C(N)O2 (stereo not given),62,?,-24%,23µM*,?,18µM*
C=C(C)CNC(=S)NN=C1c2ccccc2-c2ccccc21,-22,-24%,0%,?,nt,?
O=C(CSc1ccc2nnc(-c3cccc(F)c3)n2n1)N1CCCc2ccccc21,6,2%,-7%,?,-6%,18µM*
COC(=O)c1ccc(NC(=O)C2C3C=CC(C3)C2C(=O)O)cc1 (stereo not given),0,-14%,?,-6%,0%,19%
CCN1CCN(Cc2ccc(NC(=O)c3cc(NC(=O)c4ccno4)cc(OC)c3)cc2C(F)(F)F)CC1,?,-21%,-23%,?,?,23µM*
COc1cccc(NC(=S)N2CCCC2c2ccc(OC)c(OC)c2)c1 (stereo not given),-6,3%,-5%,-18%,4%,29µM*
COc1ccc(/C=N/NC(=O)c2ccoc2C)cc1OC,5,29%,28%,-6%,4%,-4%
O=C(NCc1cccc(C(F)(F)F)c1)C1CC2Cn3c(nc4ccccc43)C2N1Cc1ccccc1 (stereo not given),-9,-5%,0%,-90%,?,13µM*
Cc1cc(C)c(C)c(S(=O)(=O)N2CCC(C(=O)NCC(c3ccccc3)N(C)C)CC2)c1C (stereo not given),?,18µM*,?,-1%,3%,?
Cc1cc(C)cc(-n2ccnc2SCC(=O)Nc2ccc(C)c(Cl)c2)c1,nt,nt,nt,16µM*,-19%,18µM*
O=C(Nc1ccc(N2CCOCC2)c(Cl)c1)c1ccc2c(c1)OCCO2,?,-7%,1%,?,-3%,?
NC(=O)N/N=C1\c2ccccc2-c2c(C(N)=O)cccc21,-1,-15%,?,-53%,0%,-4%
Nc1ccc(Nc2ccc([N+](=O)[O-])cc2[N+](=O)[O-])cc1,-25,-7%,-9%,?,-25%,-22%
CN(C)/C=C/C(=O)c1ccn(S(=O)(=O)c2ccccc2)c1,0,0%,4%,-27%,50µM*,17%
SMILES,IL1B secr inh,HT1080 IDH1KD tx,HT1080-NT tox,TDP1 cell CPT,ALOX12 inh,TDP1 cell noCPT
COc1ccc2cc(C(=O)C3CCCN(Cc4ccccn4)C3)ccc2c1 (stereo not given),-27,-20%,-20%,?,0%,18µM*
CCOc1ccccc1CNC(=O)c1oc2ccc3c(c2c1C)C(=O)CC(C)(C)O3,nt,nt,nt,?,0%,13µM*
NCc1oc(-c2ccccc2)cc1C(=O)O,3,3%,22%,0%,10µM*,13%
O=C(C#Cc1ccccc1)c1ccc([N+](=O)[O-])cc1,-97*,?,?,0.65µM*,0%,0.92µM*
O=C(CSc1nc(=O)n(Cc2ccncc2)c2c1CCC2)Nc1ccc2c(c1)OCO2,nt,nt,nt,nt,31%,nt
Cc1ccc(-c2nn3c(C(C)C)nnc3c3ccccc23)cc1S(=O)(=O)N(C)CCO,nt,nt,nt,nt,2%,nt
COc1cc2cc(CN(Cc3nnnn3Cc3ccco3)C3CCCCC3)c(=O)[nH]c2cc1OC,17,-15%,-4%,-22%,?,-23%
C=CC(=O)Nc1cccc(Oc2ccnc3[nH]ccc23)c1,0,-12%,1%,?,nt,?
Cc1onc(-c2c(F)cccc2Cl)c1C(=O)OCC(=O)Nc1cccc(S(=O)(=O)N(C)C)c1,-15,-14%,-6%,?,181%,?
Cc1cc(NC(=O)Cc2c(F)cccc2Cl)no1,3,-10%,5%,15µM*,2%,?
COc1ccc(-c2cc3cc(OC)c(OC)cc3cn2)cc1,-12,?,-20%,?,?,?
Cn1nc(C(=O)Nc2nc(-c3ccc4c(c3)OCCO4)cs2)c2ccccc2c1=O,nt,nt,nt,nt,-5%,nt
CCCCCCCCCC(=O)NNC(=O)c1c(O)c2ccccc2n(CC)c1=O,17,-16%,-1%,?,4%,8.2µM*
COc1cc(OC)c(NC(=O)c2cc3ccccc3cc2O)cc1Cl,-78*,-9%,-11%,10µM*,-10%,?
Cc1ccc(-c2cc(C(=O)N3CCN(C(=O)c4ccco4)CC3)c3ccccc3n2)o1,nt,nt,nt,nt,18µM*,nt
CC(=O)Nc1ccc(NC(=O)CCc2ccc(C)o2)cc1,-7,0%,12%,-2%,5%,2%
C=CS(=O)(=O)c1sc(Cl)c(N2CCOCC2)c1[N+](=O)[O-],-112*,10µM*,?,1.6µM*,?,2.9µM*
CCOc1ccc(NC(=O)Cn2nnc(-c3ccccc3NC(=O)c3cccs3)n2)cc1,42,1%,24%,?,32%,?
